Compounds with a hit are over-represented: about 19% of the library has one in this group of screens.
IL-1B inflam inh – qHTS for Inhibitors of Inflammasome Signaling: IL-1-beta AlphaLISA Primary Screen | THP-1 LPS/ATP IL-1B secretion, AlphaLISA, 16 h; active compounds read low | activity change, % at 57.5 µM | 360,000 compounds, 4.7% hits; in the data active means activity change below about -50%; inconclusive means mostly about -30% to -49%
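Secreted IL-1B measured by AlphaLISA bead assay after 16 h compound exposure of THP-1 cells; compounds (final up to 57.5 uM) added 1 h before LPS (250 ng/mL) and ATP (1.25 mM) stimulation; lower signal means less secretion.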
DT40 TDP1 CPT – qHTS for Inhibitors of human tyrosyl-DNA phosphodiesterase 1 (TDP1): qHTS in cells in presence of CPT | 420,000 compounds, 12% hits | chicken DT40 Tdp1-/-;hTDP1 cells + 20 nM CPT, ATP luminescence, 48 h | AID 686979, 2013 | Potency, µM (top dose mostly 46.2 µM), for inactives: at the highest dose activity change, negative = growth inhibition, actives largely listed as inhibitors; further: potency means the concentration at half of the fitted maximal effect; nearly all actives have a fitted effect of over 55% in size
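Chicken DT40 Tdp1-/- cells stably complemented with human TDP1 were seeded at 400 cells/well in medium containing 20 nM camptothecin, exposed to pin-transferred compounds, and grown at 37 °C for at least 48 hr. Viability was read as ATP luminescence.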
HT1080NT lethal – qHTS for induction of synthetic lethality in tumor cells producing 2HG: qHTS for the HT-1080-NT fibrosarcoma cell line; AID 686970, 2013; Potency, µM (highest dose often 46.1 µM), for the others: at the highest dose activity, negative = less viability, hits mostly cytotoxic; 360,000 compounds, 1.6% hits; HT-1080-NT fibrosarcoma viability, CellTiter-Glo ATP luminescence, 48 h;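 further: NT is the 2HG producing partner of a matched IDH1 knockdown line; potency means the concentration at half of the fitted maximal effect; 0% = DMSO-treated cells and -100% = media-only wells without cells; nearly all actives have a fitted effect of over 55% in size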
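HT-1080-NT fibrosarcoma cells (2HG-overproducing), 750 cells/well in RPMI with 5% FBS, dosed after 2 h and incubated 48 h at 37C. CellTiter-Glo luminescence normalized to DMSO and no-cell wells; concentration-response curves fitted and classed.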
DT40 TDP1 no CPT – qHTS for Inhibitors of human tyrosyl-DNA phosphodiesterase 1 (TDP1): qHTS in cells in absence of CPT | Potency, µM (doses to about 46.2 µM), inactives show top-dose activity change, negative = growth inhibition, hits mostly inhibitors | 420,000 compounds, 15% hits | AID 686978, 2013 | DT40 Tdp1-/- hTDP1 cells, no CPT, ATP luminescence, 48 h; further: potency means the concentration at half of the fitted maximal effect; nearly all actives have a fitted effect of over 55% in size
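Chicken DT40 Tdp1-/- cells stably complemented with human TDP1 were seeded at 400 cells/well with DMSO in place of 20 nM camptothecin. After compound pinning, cells grew at least 48 hr at 37 °C; viability read by CellTiter-Glo luminescence.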
HT1080 IDH1KD tx – qHTS for induction of synthetic lethality in tumor cells producing 2HG: qHTS for the HT-1080-IDH1KD cell line. HT-1080 IDH1 knockdown viability, ATP luminescence, 48 h. Potency, µM (titrated, usually from 46.1 µM), for inactives: at the highest dose activity, negative = toxicity, hits mostly cytotoxic. 360,000 compounds, 2% hits. AID 686971, 2013;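 further: potency means the concentration at half of the fitted maximal effect; 0% = DMSO wells and -100% = cell-free medium wells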
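In this qHTS, HT-1080 cells depleted of IDH1 are exposed for 48 h at 37 °C to compound titrations. Toxicity is scored from CellTiter-Glo luminescence, with DMSO as full viability and medium alone as none.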
* = called active by the depositor; [ ] = remark or other dose. Unless noted, the call rests on the fitted dose curve; in most records, active means well fitted curve in the direction sought with a large enough effect; inconclusive means small, poorly fitted or top-dose-only effect, or another doubt; inactive means no such curve, though single readings can be large; an effect the other way counts as inactive or inconclusive. Unless noted, on the % scale 0 is the no-effect control and ±100 the full control effect.

How did CCN(CC)C(=O)OCc1c(-c2cccc(OC)c2)ncc2ccccc12 do in these assays?
IL-1B inflam inh: -7.9; DT40 TDP1 CPT: -20.5%; HT1080NT lethal: 0.0%; DT40 TDP1 no CPT: inconclusive; HT1080 IDH1KD tx: -3.3%

Results for COCCCNC(=O)C1CCN(c2nnc(-n3cccc3CNc3ccc(C)cc3)s2)CC1 ?
DT40 TDP1 CPT: -9.3%; DT40 TDP1 no CPT: -8.2%

What do the screens show for `CS(=O)(=O)N(Cc1ccccc1)c1ccccc1C(=O)Nc1ccccc1C(=O)NCc1ccco1`?
IL-1B inflam inh: 6.8; DT40 TDP1 CPT: -13.8%; HT1080NT lethal: -0.4%[9.24 µM]; DT40 TDP1 no CPT: -28.1%; HT1080 IDH1KD tx: -4.7%

How did Cc1ccc(C)c(CN2C(=O)c3ccccc3S(=O)c3ccc(C(=O)N4CCN(c5ccccn5)CC4)cc32)c1 (stereo not drawn) do in these assays?
IL-1B inflam inh: -24.0; DT40 TDP1 CPT: inconclusive; HT1080NT lethal: inconclusive; DT40 TDP1 no CPT: 16.4µM*; HT1080 IDH1KD tx: -11.8%

Results for O=C(Nc1ccccc1)Nc1ccncc1 ?
IL-1B inflam inh: 0.0; DT40 TDP1 CPT: inconclusive; HT1080NT lethal: -17.2%; DT40 TDP1 no CPT: 20.6µM*; HT1080 IDH1KD tx: -11.2%

What do the screens show for `Cc1ccc(-c2nnc(Nc3ccc4c(c3)OCO4)c3ccccc23)cc1S(=O)(=O)NCCO`?
IL-1B inflam inh: -9.3; DT40 TDP1 CPT: inconclusive; HT1080NT lethal: -5.7%; DT40 TDP1 no CPT: 16.4µM*; HT1080 IDH1KD tx: -14.2%

Results for c1ccc(-c2csc3ncnc(NCCN4CCOCC4)c23)cc1 ?
IL-1B inflam inh: -10.5; DT40 TDP1 CPT: 11.6µM*; HT1080NT lethal: inconclusive; DT40 TDP1 no CPT: 9.2µM*; HT1080 IDH1KD tx: inconclusive

Results for CCOc1ccccc1NC(=O)CSc1ncc(S(=O)(=O)c2ccc(C)c(C)c2)c(N)n1 ?
DT40 TDP1 CPT: inconclusive; DT40 TDP1 no CPT: 23.1µM*

What do the screens show for `CN(C(=O)CSc1nnc(-c2ccc(F)cc2)n1C)C1CCS(=O)(=O)C1` (stereo not drawn)?
IL-1B inflam inh: -14.9; DT40 TDP1 CPT: 9.9%; HT1080NT lethal: 11.3%; DT40 TDP1 no CPT: 15.6%; HT1080 IDH1KD tx: 16.8%

What do the screens show for `CCC(=O)[C@@]1(C)[C@H](C)C[C@H]2[C@@H]3CCC4=CC(=O)C=C[C@]4(C)[C@H]3[C@@H](O)C[C@@]21C`?
IL-1B inflam inh: inconclusive; DT40 TDP1 CPT: 13µM*; HT1080NT lethal: inconclusive; DT40 TDP1 no CPT: 16.4µM*; HT1080 IDH1KD tx: inconclusive

Results for CC1(C)CCC(c2ccc(Cl)cc2)=C(CN2CCN(c3ccc(C(=O)NS(=O)(=O)c4ccc(N[C@H](CCN5CCOCC5)CSc5ccccc5)c(S(=O)(=O)C(F)(F)F)c4)cc3)CC2)C1 ?
DT40 TDP1 CPT: 0.447µM*; DT40 TDP1 no CPT: 0.316µM*

How did O=[N+]([O-])c1cc(CN2CCCC2)ccc1Sc1ccc(Cl)cc1 do in these assays?
IL-1B inflam inh: -11.9; DT40 TDP1 CPT: 10.3µM*; HT1080NT lethal: -26.2%; DT40 TDP1 no CPT: 8.2µM*; HT1080 IDH1KD tx: inconclusive

What do the screens show for `CC(=O)c1ccc(OCC(=O)N2CCCC(Nc3ccc(C)c(C)c3)C2)cc1` (stereo not drawn)?
IL-1B inflam inh: inactive; DT40 TDP1 CPT: -1.8%; HT1080NT lethal: -2.8%; DT40 TDP1 no CPT: -28.6%; HT1080 IDH1KD tx: 4.3%

What do the screens show for `CN1CCN(NC(=O)Nc2ccc(F)cc2)CC1`?
IL-1B inflam inh: 21.1; DT40 TDP1 CPT: -5.7%; HT1080NT lethal: 2.9%; DT40 TDP1 no CPT: 26.1%; HT1080 IDH1KD tx: 2.1%

What do the screens show for `COc1ccc(Cn2c(=O)sc3ccccc3c2=O)cc1`?
IL-1B inflam inh: 12.9; DT40 TDP1 CPT: 1.4%; HT1080NT lethal: 2.8%; DT40 TDP1 no CPT: -22.8%; HT1080 IDH1KD tx: 6.1%

How did CCCC(=O)Nc1cccc(-c2nc3cc(C)c(C)cc3o2)c1C do in these assays?
DT40 TDP1 CPT: 1.5%; DT40 TDP1 no CPT: -11.3%

What do the screens show for `CC(=O)CCSc1nnc(-c2cccc(S(=O)(=O)N3CCOCC3)c2)o1`?
IL-1B inflam inh: -4.2; DT40 TDP1 CPT: -24.3%; HT1080NT lethal: -2.3%; DT40 TDP1 no CPT: -17.4%; HT1080 IDH1KD tx: 4.6%

Screening data: PubChem BioAssay, National Center for Advancing Translational Sciences (NCATS)
